Assay outcomes from PubChem.
PrPC surface inh = inhibitors of human cell surface prion protein PrPC | TR-FRET read-out | inhibition, % at 13.8 µM | 370,000 tested, 0.43% active | P04156 | AID 720596; in the data active means inhibition above about 24%
RecA splice inh = Mtb RecA intein splicing inhibition; cell-free RecA intein splicing, fluorescence; inhibition, % (test concentration not listed); 290,000 tested, 0.75% active; AID 2221; in the data active means inhibition above about 30%
Target sequence (P9WHJ3 whole entry, looked up, canonical isoform): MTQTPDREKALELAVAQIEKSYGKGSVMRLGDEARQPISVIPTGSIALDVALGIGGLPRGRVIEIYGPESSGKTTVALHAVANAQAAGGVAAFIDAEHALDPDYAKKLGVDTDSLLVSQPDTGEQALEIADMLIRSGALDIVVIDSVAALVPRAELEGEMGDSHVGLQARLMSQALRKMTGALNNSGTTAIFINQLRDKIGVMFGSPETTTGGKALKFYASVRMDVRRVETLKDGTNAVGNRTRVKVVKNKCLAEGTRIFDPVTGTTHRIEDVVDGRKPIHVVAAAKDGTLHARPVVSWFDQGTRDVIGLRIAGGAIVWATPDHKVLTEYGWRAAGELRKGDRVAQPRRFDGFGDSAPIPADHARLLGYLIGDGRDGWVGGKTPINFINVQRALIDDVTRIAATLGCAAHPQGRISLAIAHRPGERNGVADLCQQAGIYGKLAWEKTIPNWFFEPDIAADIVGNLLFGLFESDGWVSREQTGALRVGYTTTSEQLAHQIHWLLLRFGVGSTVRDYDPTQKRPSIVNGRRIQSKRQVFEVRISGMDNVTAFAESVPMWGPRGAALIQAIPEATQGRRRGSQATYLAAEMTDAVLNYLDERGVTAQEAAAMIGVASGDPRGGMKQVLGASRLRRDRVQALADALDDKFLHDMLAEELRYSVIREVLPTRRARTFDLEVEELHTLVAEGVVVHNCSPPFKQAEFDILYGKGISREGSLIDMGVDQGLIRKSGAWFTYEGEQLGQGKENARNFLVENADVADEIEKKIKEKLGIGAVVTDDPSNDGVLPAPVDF
FBA Mtb inh = Mtb fructose-bisphosphate aldolase inhibition; P9WQA3; purified M. tuberculosis FBA, fluorescence read-out; inhibition, % at 1 µM; 360,000 tested, 2.3% active; AID 588726; in the data active means inhibition above about 27%
BJeLR viability = BJeLR cell viability loss. BJeLR (HRASV12) viability, CellTiter-Glo ATP luminescence, 48 h. 300,000 tested, 0.17% active. inhibition, % (concentration not given with the values); in the data active means inhibition above about 50%
GDH-TPI counter = counter-screen for M. tuberculosis FBA inhibitors: GDH-TPI coupled enzymes; 360,000 tested, 1.2% active; inhibition, % at 4.8 µM; GDH-TPI coupled enzyme counterscreen, NADH absorbance; in the data active means inhibition above about 30%
Numbers stand for hits; - = inactive; . = not tested or not shown; + = active, no number. Compounds with a hit are over-represented: about 4.2% of the library has one in this group of screens.

SMILES	PrPC surface inh	RecA splice inh	FBA Mtb inh	BJeLR viability	GDH-TPI counter
CCc1nc(Nc2ccc3c(c2)OCO3)c2oc3ccccc3c2n1	-	-	-	-	-
O=c1c2ccc(F)cc2nc2sc(Nc3ccc4c(c3)CCC4)nn12	-	.	.	.	.
O=C(O)CN1C(=O)/C(=C\c2ccc(OC(=O)c3ccco3)cc2)SC1=S	-	30	-	-	-
FC(F)(F)c1ccccc1NC(=S)OCCN1CCCC12CCC(c1ccccc1)CC2 (centres undefined)	-	.	.	.	.
O=C(Nc1nc2ccccc2n1CCN1CCOCC1)c1ccc(Cn2cc([N+](=O)[O-])cn2)o1	-	-	-	-	47.8
Cc1c(OC(=O)CNC(=O)OC(C)(C)C)ccc2c3c(c(=O)oc12)CCC3	-	-	122	.	-
CC(C)(C)N(Cc1cn(Cc2ccccc2)nn1)S(=O)(=O)c1ccc(N2CCCCC2)cc1Br	-	.	.	.	.
CCOC(=O)CN1C(=O)N[C@@H](c2cccc(F)c2)C(C(C)=O)=C1C	-	-	-	-	-
O=c1[nH]c2ccccc2nc1-c1ccc(Cl)cc1	-	-	-	-	38
COc1ccc(/C=C/C(=O)NC(=S)Nc2ccc(S(=O)(=O)Nc3cc(C)on3)cc2)cc1	-	-	-	-	35
COc1ccc(/C=N/NC(=O)c2nnn(-c3nonc3N)c2-c2cccs2)c(OC)c1	-	-	-	-	46
CC1(c2ccccn2)Nc2ccccc2-c2nc3ccccc3n21 (centres undefined)	-	-	112	-	-
COc1cccc2[nH]c3c(N4CCC(C(N)=O)CC4)ncnc3c12	-	-	183	-	-
CCN1CC=C2C(C#N)=C(N)C(C#N)(C#N)C(c3cc(Cl)ccc3Cl)C2C1 (centres undefined)	-	-	33	-	-
Cc1ccc(-n2ncc3c(N4CCCC4)ncnc32)c(C)c1	-	-	-	-	-
COc1ccc(C2CC(c3ccccc3)=NN2c2ccc(/C=N/NC(=O)c3ccncc3)cc2)cc1 (centres undefined)	-	-	-	-	-
C=CSc1sc(Cl)c(N2CCOCC2)c1[N+](=O)[O-]	-	30	-	-	-
COc1ccc(C2CC(c3ccccc3)=NN2c2ccc(C(N)=O)cc2)cc1 (centres undefined)	-	-	+	-	-
Cc1cc(=O)oc2cc(O)ccc12	-	-	+	-	-
COc1cccc(/C=N/Nc2ccnc(=O)[nH]2)c1O	-	-	-	-	36
C=CCC[C@@H](Cc1ccc(F)cc1)C(=O)OC[C@H](C)NC(=O)[C@@H](CC=C)CC(=O)N(CCO)Cc1ccccc1	-	.	-	.	-
COc1ccccc1OCc1nnc(SCC(=O)Nc2nnc(C3CC3)s2)n1C	-	-	175	-	-
CCc1cc(C(=O)O)c(NC(=O)/C=C/c2ccc(OC)cc2)s1	-	-	-	-	74
CCOC(=O)CC[C@@]1(C(=O)OCC)C[C@@H](CC(=O)NCCCN2CCCC2=O)C(=O)N2CCCC=C21	-	.	.	.	.
CC(C)Sc1nc2c(c(=O)[nH]1)C(c1cccs1)C1=C(CC(C)(C)CC1=O)N2 (centres undefined)	-	-	-	-	-
SMILES	PrPC surface inh	RecA splice inh	FBA Mtb inh	BJeLR viability	GDH-TPI counter
Cn1c(=O)c2cc(NC(=O)NCCc3cccs3)ccc2n1Cc1ccccc1	-	.	141	.	-
CCc1cc2c(=O)n(-c3ccccc3)c(SCC(N)=O)nc2s1	-	-	-	-	-
Cc1cc(C)cc(C(=O)/C=C2\NC(=O)CS2)c1	-	-	-	-	39
CN(C)c1cccc(-c2cnc(N3CCC(C(N)=O)CC3)nc2)c1	-	.	.	.	.
COc1ccc(S[C@]2(C(=O)N3CCN(C(C)=O)CC3)CC(=O)N(S(=O)(=O)c3ccc(F)cc3)[C@@H]2c2ccc(OC)cc2)cc1	-	.	.	.	.
CCCc1ccc(-c2cc(C(=O)N/N=C/c3ccc([N+](=O)[O-])o3)c3ccccc3n2)cc1	-	-	-	-	-
COc1cc(OC)c2c(C)c(Cl)c(=O)oc2c1	-	-	124	-	-
CC1=CC(c2ccc(Cl)cc2)n2nc(NC(=O)CCC(=O)O)nc2N1 (centres undefined)	-	-	115	-	-
CCOC(=O)c1ccc(NS(=O)(=O)c2c(C)nc3sccn3c2=O)cc1	-	-	-	-	35
C#CCNC(=O)C[C@H]1C[C@@]2(C(=O)OC)C(=C[C@H](COCc3ccccc3)O[C@@H]2C)N(Cc2cccc3ccccc23)C1=O	-	.	.	.	.
NS(=O)(=O)c1ccc(N2N=C(c3ccccc3)CC2c2ccc(F)cc2)cc1 (centres undefined)	-	-	+	-	-
CC(C)Sc1nc(N)c2c3c(sc2n1)CN(C)CC3	-	-	-	-	-
CC(C)N1CC=C2C(C#N)=C(N)C(C#N)(C#N)C(c3ccccc3)C2C1 (centres undefined)	-	-	+	-	-
Cc1ccccc1N(CC(=O)NC1CCCC1)C(=O)C1(C)CC(=O)N=C2C=CC(Cl)=CN21 (centres undefined)	-	-	155	-	-
COC1C(OC(=O)/C=C/C=C/C=C/C=C/C(=O)O)CCC2(CO2)C1C1(C)OC1CC=C(C)C (centres undefined) (tested in a mixture with another compound)	-	.	-	.	64
CN(C)c1ccc(/C=C/c2nc3ccccc3c(=O)n2-c2ccc(C(=O)O)cc2)cc1	-	-	-	-	-
COc1cc(C)ccc1OCCOc1ccccc1Cl	-	-	118	-	-
CCN(CC)c1ccc(-c2nc3cnccc3n2C)cc1	-	-	-	-	31
O=C(Nc1ccc(C(F)(F)F)cc1)OC1CCC12CCCCC2 (centres undefined)	-	.	.	.	.
COc1cccc(N=Nc2c(N)[nH]n3c(=O)cc(-c4ccccc4)nc23)c1	-	-	-	-	-
CC(C)(C)c1ccc(-c2nnc3sc(COc4ccccc4)nn23)cc1	-	.	.	.	.
Cc1cccc(-c2nc(C#N)c(N3CCCCCC3)o2)c1	-	-	139	-	-
COc1ccc(NC(=O)c2cc(-c3cc(Cl)ccc3OC)n[nH]2)cc1OC	-	.	-	.	-
COc1ccc(C2Nc3ccccc3C(=O)N2Cc2ccncc2)cc1COc1ccc(NC(C)=O)cc1 (centres undefined)	-	.	.	.	.
CC(C)CN1C(=O)[C@@]2(CC(=O)N(C)C2c2ccccc2)c2cc(-n3cc(-c4ccccc4)nn3)ccc21 (some centres undefined)	-	.	.	.	.
SMILES	PrPC surface inh	RecA splice inh	FBA Mtb inh	BJeLR viability	GDH-TPI counter
CC1=CN2C(=N)/C(=C/c3ccco3)C(=O)N=C2S1	-	-	-	-	33
Cc1ccccc1C(=O)NCCCn1ccnc1	-	-	-	-	-
CC(C)CN1C(=O)C[C@@]2(C(=O)N(C)c3ccc(NC(=O)C(C)(C)C)cc32)C1c1ccccc1 (some centres undefined)	-	.	.	.	.
NS(=O)(=O)c1ccc(-c2ccc(/C=N/Nc3ccc(C(=O)O)cc3)o2)cc1	-	-	-	-	34
COC(CN(C(=O)CCl)C(C(=O)NC1CCCC(C)C1C)c1ccc(C)cc1)OC (centres undefined)	.	45	-	-	+
Cc1ccccc1C(=O)NC1CCCCN(C)C1=O (centres undefined)	-	.	.	.	.
CC1=C2NC(N)=[N+](Cc3ccccc3)CC2n2c(=O)n(-c3ccccc3)c(=O)n2C1 (centres undefined)	-	.	.	.	.
C/C(=N\NC(=O)c1ccc(C(=O)N/N=C(\C)c2ccco2)o1)c1ccco1	-	-	-	-	31
C#CCN1CC(N2CCN(CCO)CC2)CS1(=O)=O (centres undefined)	-	.	.	.	.
CC(=O)OC1c2c(ccc3ccc(=O)oc23)OC(C)(C)C1OC(=O)CC(C)C (centres undefined)	-	-	-	.	-
COc1cc2c(cc1OC)-c1cc(OCc3cccnc3)nc(=O)n1CC2	-	.	+	.	40
COc1ccc2cc3cc(C(=O)NC(C)C)oc3nc2c1	-	-	+	-	31
